Results on 3 compounds are retold here after PubChem BioAssay (EPA / NIEHS).

Read-out in test [1]: Interleukin-8 (IL8), CXCL8 (gene 3576)
Put plainly: BSK_MyoF_IL8: BioMAP Diversity Plus: MyoF Assay for Interleukin-8 (IL8) Biomarker Activity (AID 2284261). The note with it: primary human lung fibroblasts. An outline of the steps:
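In this multiplexed primary-cell system, fibroblasts from human lung are treated with chemicals, and IL-8 is detected by ELISA at 24 h, with DMSO serving as the negative reference.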

Read-out in another test: Decorin, DCN (gene 1634)
Put plainly: BSK_MyoF_Decorin: BioMAP Diversity Plus: MyoF Assay for Decorin Biomarker Activity (AID 2284265). As to conditions: primary human lung fibroblasts. The procedure, abridged:
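Lung fibroblast cultures, 24 h chemical exposure. Decorin by ELISA, positive fitting direction, DMSO baseline.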

Read-out in a further test: CD69, CD69 (gene 969)
Briefly: BSK_IMphg_CD69: BioMAP Diversity Plus: IMphg Assay for CD69 Biomarker Activity (AID 2284257). As to conditions: primary human endothelial cells with macrophages. The procedure, abridged:
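Human venular endothelial cells co-cultured with macrophages; CD69 quantified by ELISA 24 h after compound addition. Activity fitted in the positive direction relative to DMSO baseline; cytotoxicity tracked in parallel cultures via SRB total-protein staining.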

Read-out in test [2]: Eotaxin 3, CCL26 (gene 10344)
Put plainly: BSK_BF4T_Eotaxin3: BioMAP Diversity Plus: BF4T Assay for Eotaxin 3 Biomarker Activity (AID 2284258). The note with it: primary human bronchial epithelial cells with fibroblasts. As for the experimental part:
(§1) BSK_BF4T is a cell-based, multiplexed-readout assay that uses bronchial epithelial cells and dermal fibroblasts, a human vascular primary cell, with measurements taken at 24 hours after chemical dosing in a microplate: 96-well plate.BSK_BF4T_Eotaxin3 is an assay component measured in the BSK_BF4T assay. It measures Eotaxin-3 antibody related to regulation of gene expression using ELISA technology.Data from the assay component BSK_BF4T_Eotaxin3 was analyzed at the endpoint, BSK_BF4T_Eotaxin3, in the positive analysis fitting direction relative to DMSO as the negative control and baseline of activity. Using a type of binding reporter, gain or loss-of-signal activity can be used to understand protein changes. To generalize the intended target to other relatable targets, this assay endpoint is annotated to the 'cytokine' intended target family, where the subfamily is 'chemotactic factor'.
The levels of cell surface (or secreted, indicated by the prefix "s") biomarker endpoints were measured by ELISA. Overt cytotoxicity to cells in confluent adherent cultures (all systems other than the BT system) was assessed by measuring total protein levels using sulforhodamine B (SRB) staining in parallel cultures at the time of biomarker measurements, indicated as SRB endpoints. For proliferation assays for adherent cell types, individual cell types are cultured at sub-confluence and relative cell numbers quantified by SRB staining at time points optimized for each system (48 h: 3C and CASM3C systems; 72 h: BT and HDF3CGF systems; 96 h: SAg system). SRB was performed by staining cells with 0.1% SRB after fixation with 10% TCA and reading wells at 560 nm.Viability and proliferation of PBMC (T cells) was quantified by Alamar Blue reduction for the SAg and BT systems. […] Then, Alamar Blue (20 uL/well) (Invitrogen, Cat DAL1100) was added for 6 h, and the plates were read with a fluorescence microplate reader at 546/580 nm (excitation/emission). […] Plates were read after 6 h.

Read-out in test [3]: Monocyte Chemoattractant Protein-1 (MCP1), CCL2 (gene 6347)
Briefly: BSK_BF4T_MCP1: BioMAP Diversity Plus: BF4T Assay for Monocyte Chemoattractant Protein-1 (MCP1) Biomarker Activity (AID 2284259). The note with it: primary human bronchial epithelial cells with fibroblasts. As for the experimental part: as §1, with “plate.BSK_BF4T_MCP1” for “plate.BSK_BF4T_Eotaxin3”, “MCP-1” for “Eotaxin-3”, “BSK_BF4T_MCP1” for “BSK_BF4T_Eotaxin3”, “BSK_BF4T_MCP1,” for “BSK_BF4T_Eotaxin3,”
The levels of cell surface (or secreted, indicated by the prefix "s") biomarker endpoints were measured by ELISA. Overt cytotoxicity to cells in confluent adherent cultures (all systems other than the BT system) was assessed by measuring total protein levels using sulforhodamine B (SRB) staining in parallel cultures at the time of biomarker measurements, indicated as SRB endpoints. For proliferation assays for adherent cell types, individual cell types are cultured at sub-confluence and relative cell numbers quantified by SRB staining at time points optimized for each system (48 h: 3C and CASM3C systems; 72 h: BT and HDF3CGF systems; 96 h: SAg system). SRB was performed by staining cells with 0.1% SRB after fixation with 10% TCA and reading wells at 560 nm.Viability and proliferation of PBMC (T cells) was quantified by Alamar Blue reduction for the SAg and BT systems. For PBMC viability (referred to as PBMC Cytotoxicity within the assay endpoint names), cells were plated (75,000/well in a 96-well plate) and then chemical samples added for 1 h before addition of activators, SEB and TSST-1 (20 ng/mL final concentration each). Cells were incubated for 90 h. Then, Alamar Blue (20 uL/well) (Invitrogen, Cat DAL1100) was added for 6 h, and the plates were read with a fluorescence microplate reader at 546/580 nm (excitation/emission). For PBMC proliferation, cells were plated and activated as above but incubated for only 16 h prior to addition of Alamar Blue. Plates were read after 6 h.

Read-out in test [4]: Intercellular Adhesion Molecule 1 (ICAM1), ICAM1 (gene 3383)
Briefly: BSK_BF4T_ICAM1: BioMAP Diversity Plus: BF4T Assay for Intercellular Adhesion Molecule 1 (ICAM1) Biomarker Activity (AID 2284260). The note with it: primary human bronchial epithelial cells with fibroblasts. An outline of the steps:
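Co-culture of human bronchial epithelial cells and dermal fibroblasts exposed 24 h to chemical; cell-surface ICAM-1 quantified by ELISA. Parallel SRB total-protein staining assessed cytotoxicity; activity fitted relative to DMSO.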

Read-out in a further test: CD90, THY1 (gene 7070)
Briefly: BSK_BF4T_CD90: BioMAP Diversity Plus: BF4T Assay for CD90 Biomarker Activity (AID 2284262). As to conditions: primary human bronchial epithelial cells with fibroblasts. The protocol:
as §1, with “plate.BSK_BF4T_CD90” for “plate.BSK_BF4T_Eotaxin3”, “CD90” for “Eotaxin-3”, “BSK_BF4T_CD90” for “BSK_BF4T_Eotaxin3”, “BSK_BF4T_CD90,” for “BSK_BF4T_Eotaxin3,”, “To generalize the intended target to other relatable targets, this assay endpoint is annotated to the 'cytokine' intended target family, where the subfamily is 'chemotactic factor'.” left out
(§2) The levels of cell surface (or secreted, indicated by the prefix "s") biomarker endpoints were measured by ELISA. Overt cytotoxicity to cells in confluent adherent cultures (all systems other than the BT system) was assessed by measuring total protein levels using sulforhodamine B (SRB) staining in parallel cultures at the time of biomarker measurements, indicated as SRB endpoints. For proliferation assays for adherent cell types, individual cell types are cultured at sub-confluence and relative cell numbers quantified by SRB staining at time points optimized for each system (48 h: 3C and CASM3C systems; 72 h: BT and HDF3CGF systems; 96 h: SAg system). […] Plates were read after 6 h.

Read-out in test [5]: Interleukin-8 (IL8), CXCL8 (gene 3576)
Put plainly: BSK_BF4T_IL8: BioMAP Diversity Plus: BF4T Assay for Interleukin-8 (IL8) Biomarker Activity (AID 2284263). The note with it: primary human bronchial epithelial cells with fibroblasts. An outline of the steps: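 Human bronchial epithelial cells with dermal fibroblasts co-culture; IL-8 measured by ELISA 24 hours after dosing, fitted vs DMSO. Cytotoxicity tracked in parallel cultures by SRB total-protein staining.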

Read-out in test [6]: Interleukin-1 alpha (IL1a), IL1A (gene 3552)
Put plainly: BSK_BF4T_IL1a: BioMAP Diversity Plus: BF4T Assay for Interleukin-1 alpha (IL1a) Biomarker Activity (AID 2284264). The note with it: primary human bronchial epithelial cells with fibroblasts. The procedure, abridged:
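Human bronchial epithelial cells co-cultured with dermal fibroblasts, dosed and read at 24 h. Secreted/surface IL-1α quantified by ELISA; gain-of-signal fitted relative to DMSO baseline. Parallel SRB total-protein staining tracked cytotoxicity.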

Read-out in another test: KRT18 (gene 3875)
Put plainly: BSK_BF4T_Keratin818: BioMAP Diversity Plus: BF4T Assay for Keratin 818 Biomarker Activity (AID 2284266). As to conditions: primary human bronchial epithelial cells with fibroblasts. The protocol: BSK_BF4T is a cell-based, multiplexed-readout assay that uses bronchial epithelial cells and dermal fibroblasts, a human vascular primary cell, with measurements taken at 24 hours after chemical dosing in a microplate: 96-well plate.BSK_BF4T_Keratin818 is an assay component measured in the BSK_BF4T assay. It measures Keratin 8/18 antibody related to regulation of gene expression using ELISA technology.Data from the assay component BSK_BF4T_Keratin818 was analyzed at the endpoint, BSK_BF4T_Keratin818, in the positive analysis fitting direction relative to DMSO as the negative control and baseline of activity. […]
as §2

Several values for one entry are separate records, joined by “and”; a condition that tells them apart may be missing. Equal values may be shown once. Where a structure was tested more than once in an assay, its records may differ in their call. Activity calls are given as the source filed them. Rule for the calls: active = hit-call score of the fitted dose curve at least 0.9, where 1 is the maximum; inactive = score below 0.9.

Take `ClC1C(Cl)C(Cl)C(Cl)C(Cl)C1Cl` (stereo unspecified): the outcome in test [1] is “inactive”; with Decorin, DCN (gene 1634), “inactive”.
With `O=C(O)C(F)(F)C(F)(F)C(F)(F)C(F)(F)C(F)(F)C(F)(F)C(F)(F)F`, the outcome with CD69, CD69 (gene 969) was “inactive”; in test [2], “inactive”; in test [3], “inactive”; in [4], “inactive”; in test [1] it was “inactive”; with CD90, THY1 (gene 7070) it was “inactive”. For the same compound, the outcome in test [5] was “inactive”; in test [6] it was “inactive”; with Decorin, DCN (gene 1634), “inactive”; with KRT18 (gene 3875), “inactive”. For the same compound, the concentration at half-maximal activity (AC50) in test [3] is 50.1 µM (active).
Turning to `O=S(=O)(O)C(F)(F)C(F)(F)C(F)(F)C(F)(F)C(F)(F)C(F)(F)C(F)(F)C(F)(F)F`, the concentration at half-maximal activity (AC50) with CD69, CD69 (gene 969) was 30 µM (active); in test [2] it was 17.2 µM (active) and 1.82 µM (active); in test [3] it was 44.6 µM (active). Also, the outcome with CD69, CD69 (gene 969) was “inactive”; in test [2] it was “inactive”; in test [3], “inactive”; in test [4], “inactive”; in test [1], “inactive”; in the test with CD90, THY1 (gene 7070), “inactive”. Besides, the outcome in [5] is “inactive”; in test [6] it was “inactive”; in the test with Decorin, DCN (gene 1634), “inactive”; in the test with KRT18 (gene 3875) it was “inactive”.
